Assay outcomes from PubChem BioAssay.
GLP1R inv ag: GLP-1 receptor (human) inverse agonism | P43220 | HEK293 GLP-1R CRE-luciferase, luminescence, 24 h; GLP-1R form is constitutively active | Potency, µM (titrated, usually from 38.3 µM), without a hit: at the top dose activity change, negative = inhibition, hits mostly inhibitors | 1.6% of 410,000 active; further: on the % scale 0 is the no-effect control and ±100 the full control effect; nearly all actives have a fitted effect of over 55% in size
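qHTS in 1536-well format: reporter HEK293 cells expressing constitutive GLP-1R activity in DMEM + 10% Nu serum, 24 hr with compounds at 37 deg C, luminescence read after 12 min with detection reagent.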
Tb PGK inh: inhibitors of T. brucei phosphoglycerate kinase; P07378; PGK/GAPDH coupled, Kinase-Glo luminescence, 60 min; Potency, µM (highest dose often 57.5 µM), inactives show at the top dose activity change, negative = inhibition, actives largely listed as inhibitors; 0.043% of 380,000 active; AID 602233; further: on the % scale 0 is the no-effect control and ±100 the full control effect; nearly all actives have a fitted effect of over 60% in size
Target sequence (P07378 whole entry, looked up): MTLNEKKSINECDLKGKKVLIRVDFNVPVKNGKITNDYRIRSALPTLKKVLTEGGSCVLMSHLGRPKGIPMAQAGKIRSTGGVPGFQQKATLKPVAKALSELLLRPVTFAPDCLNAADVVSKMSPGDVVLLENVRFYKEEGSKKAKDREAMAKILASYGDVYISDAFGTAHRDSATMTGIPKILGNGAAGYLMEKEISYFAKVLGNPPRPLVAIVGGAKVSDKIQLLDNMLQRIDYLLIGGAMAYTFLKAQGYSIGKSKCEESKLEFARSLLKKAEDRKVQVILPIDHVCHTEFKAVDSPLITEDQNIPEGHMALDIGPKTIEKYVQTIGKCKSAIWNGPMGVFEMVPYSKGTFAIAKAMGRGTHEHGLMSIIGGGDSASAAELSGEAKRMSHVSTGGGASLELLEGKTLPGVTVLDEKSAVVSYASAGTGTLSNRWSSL
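Recombinant glycosomal PGK reaction used 1,3-bisphosphoglycerate generated in-well by GAPDH (100nM final) in 100mM TEA pH 7.6, 5mM MgCl2, 0.01% Tween-20. After 60 minutes at room temperature, ATP was read by Kinase-Glo Plus luminescence end-point.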
Tb PFK inh: T. brucei PFK enzyme inhibition; Potency, µM (series often up to 57.5 µM), without a hit: at the highest dose activity, negative = inhibition, most hits filed as inhibitors; AID 485367; O15648; 0.17% of 330,000 active; T. brucei PFK, ADP-Glo luminescence;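 further: 0% = uninhibited 1x PFK enzyme wells and -100% = no-enzyme wells; nearly all actives have a fitted effect of over 60% in size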
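Activity is normalized to no-enzyme wells (full inhibition) and 1.25 nM enzyme wells (no inhibition). Reaction: 0.5 mM F6P, 0.1 mM ATP, 45 min RT, ADP-Glo luminescence; concentration-response curves fitted and classed by quality.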
Pin1 inh: blocks the human prolyl isomerase Pin1. Q13526. Pin1 FP peptide displacement, HiFluor488, 10 min. Potency, µM (top dose mostly 115 µM), without a hit: at the top dose activity, negative = inhibition, most hits filed as inhibitors. AID 504891. 0.009% of 390,000 active; active means well fitted inhibition curve with a large enough effect in the polarisation, with a control signal flat, not every such curve was filed as active; inconclusive means small, poorly fitted or top-dose-only effect, or effect the other way, or a change in a side signal; inactive means no such curve, though single readings can be large or run the other way; the % refers to the polarisation; further: on the % scale 0 is the no-effect control and ±100 the full control effect
Target sequence (Q13526 whole entry, looked up): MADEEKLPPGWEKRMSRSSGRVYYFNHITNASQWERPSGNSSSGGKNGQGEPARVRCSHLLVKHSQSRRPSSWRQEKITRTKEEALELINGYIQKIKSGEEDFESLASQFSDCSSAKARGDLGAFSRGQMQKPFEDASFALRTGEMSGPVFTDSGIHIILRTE
GLP-1R agonist: activates the human GLP-1 receptor. AID 624172. HEK293 GLP-1R CRE-luciferase, luminescence, 4-6 h; cells express a hypersensitive GLP-1R form. P43220. Potency, µM (highest dose often 45.6 µM), without a hit: at the highest dose activation, most hits filed as activators. 0.007% of 380,000 active; further: % of control where 0% means no effect
GLP1R cytotox: cytotoxicity counter-screen for GLP-1 receptor inverse agonists. Potency, µM (doses to about 38.3 µM), for inactives: top-dose activity change, negative = inhibition, hits mostly inhibitors. 0.13% of 410,000 active. AID 624418. HEK293 cAMP-luciferase reporter cells, luminescence, 24 h;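 further: loss of luciferase light is scored as toxicity; on the % scale 0 is the no-effect control and ±100 the full control effect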
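Luminescence readout: signal drop marks cytotoxicity. Plated cells grew 12 h at 37 °C, 5% CO2, received 23 nL compound for 24 h, then got luciferase reagent, read after 12 min at RT.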
Numbers without * were called inactive; i = inactive; ? = inconclusive; nt = not tested or not shown; [ ] = remark or other dose. Only some compounds are listed: those with a hit (about 1.8% of all), similar ones and a draw of the others. Unless noted, the call rests on the fitted dose curve; in most records, active means well fitted curve in the direction sought with a large enough effect; inconclusive means small, poorly fitted or top-dose-only effect, or another doubt; inactive means no such curve, though single readings can be large; an effect the other way counts as inactive or inconclusive. Potency means the concentration at half of the fitted maximal effect.

SMILES	GLP1R inv ag	Tb PGK inh	Tb PFK inh	Pin1 inh	GLP-1R agonist	GLP1R cytotox
O=C(Nc1ccnn1C1CCN(CCCC2CCCC2)CC1)c1ccccc1Cl	10µM*	-5%	-5%	-1%	5%	-22%
CN(C)c1ccc(NC(=O)CSC2=Nc3ccccc3C3=NC(CC(=O)NCc4ccccc4)C(=O)N23)cc1 (stereo not given)	20%	-3%	nt	?	nt	-2%
O=C1c2cccc(OCC(=O)N3CCCc4ccccc43)c2CCN1Cc1cccnc1	-15%	i	?	0%	6%	21%
O=C(CSc1ccc(Cl)cc1)N1CCN(c2c(Cl)cccc2[N+](=O)[O-])CC1	2.8µM*	2%	-4%[0.46 µM]	4%	1%	-13%
COc1ccc(C(=O)/C=C/c2ccccc2)c(OC)c1	10µM*	-6%	1%	4%	1%	-16%
CC(C)OC(=O)/C(=C\c1cccc2ccccc12)NC(=O)c1ccccc1	10µM*	4%	0%	5%	14%	5%
C=CC[C@@H](CC(=O)N(CCO)Cc1ccccc1)C(=O)N[C@H](C)COC(=O)[C@@H](CC=C)Cc1ccc(F)cc1	-16%	9%	8%	?	-5%	-25%
Cc1ccc(CNC(=O)c2ccc(CSCc3ccc(Cl)cc3)o2)cc1	10µM*	i	nt	12%	nt	3%
Cc1cc2c(s1)c1cnn(Cc3ccccc3C)c(=O)c1n2C	nt	nt	nt	-2%	nt	nt
Cc1ccc(C(=O)NCCc2cccs2)cc1	5µM*	1%	-1%	-7%	-3%	3%
C[C@@H]1CC=C[C@H]2[C@H]1C(=O)N(Cc1ccccc1)[C@H]2c1ccc(-c2ccc(N(C)C)cc2)cc1F	7.9µM*	7%	-3%	68%	0%	3%
O=C(CSc1cccc[n+]1[O-])c1ccccc1Br	?	5%	-1%	3%	3%	0.79µM*
C/C(=N\NC(=S)NCCc1ccccc1)c1ccc(C)cc1	?	-9%	1%	?	2%	10µM*
Cc1cc(C)cc(C(=O)NCC(c2ccc(N(C)C)cc2)N2CCCC2)c1 (stereo not given)	-11%	0%	nt	-2%	nt	-5%
COc1c(OC(C)=O)ccc(/C=C/c2ccc3cccc(OCc4ccccc4)c3n2)c1[N+](=O)[O-]	5µM*	3%	-4%	10%	-13%	?
Cc1nc(SCc2cccc(C(=O)O)c2)nc2c1CCCC2	8.9µM*	i	1%	-13%	-1%	0%
C=CCN1C(=O)C(CC(=O)Nc2ccc(OCCC)cc2)N(CCCN2CCN(Cc3ccccc3)CC2)C1=S (stereo not given)	2.5µM*	1%	4%	5%	0%	?
C/C(=N\NC(=O)c1ccc(Br)cc1)C1C(=O)c2ccccc2C1=O	?	3%[11.5 µM]	2%	-13%	-8%	10µM*
Cc1cc(Nc2ccccc2)n(-c2ccc(Br)cc2)n1	?	1%	5%	3%	-11%	1%
CC(=O)c1cnn(-c2ccc(Cl)cc2)c1C	1%	-10%	2%	-3%	6%	5%
CCOC(=O)/C(=N/Nc1ccc(OC)cc1)N1CCCc2ccccc21	4.5µM*	10%	1%	5%	-7%	0%
Cc1ccc(NC(=O)N2CCCCCC2)cc1C	-5%	8%	0%	-16%	8%	-15%
O=C(CN1CCCCCCC1)NC(=O)NC1CCCCC1	4µM*	3%	3%	1%	5%	1%
CCOc1ccc(NC(=O)c2c(C)oc3nc(C)nc(N4CCOCC4)c23)cc1	-3%	10%	nt	9%	nt	6%
COc1ccc(NC(=O)c2cc(S(=O)(=O)Nc3ccc(OC)cc3)cs2)cc1	?	i	-1%	8%	16%	-12%
SMILES	GLP1R inv ag	Tb PGK inh	Tb PFK inh	Pin1 inh	GLP-1R agonist	GLP1R cytotox
CNC(=O)C(=O)NCC1OCCN1S(=O)(=O)c1ccc(C)cc1 (stereo not given)	4%	i	-3%	-10%	-28%	6%
Oc1cc(O)cc(/C=C/c2ccc(O)c(O)c2)c1	-6%	?	8.5µM*	-4%	8%	-24%
Cc1ccc(/C=N/Nc2ccc(F)cc2F)s1	5µM*	-8%	-3%	-4%	1%	-14%
COc1ccc(CNc2ncnc3c2c(-c2ccccc2)cn3-c2ccccc2)cc1	6.3µM*	i	nt	20%	nt	0%
O=C(N/N=C/c1ccncc1)c1sc2ccccc2c1Cl	5%	i	1%	-18%	-3%	-11%
CC(=O)Nc1ccc(S[C@@H](CCN2CC[C@H](C(C)(C)C)CCC2=O)c2ccccc2)cc1	?	-4%	?	7%	1%	-4%
CN(CC/C=C1/c2ccccc2CSc2ccccc21)CCCO	5.6µM*	-8%	2%	2%	2%	?
C[C@H](CO)N1C[C@H](C)[C@@H](CN(C)S(=O)(=O)c2ccc(F)cc2)Oc2c(NC(=O)Nc3ccc(C(F)(F)F)cc3)cccc2C1=O	?	-5%	4%	2%	-3%	-14%
CC[C@@H]([C@H](C)O)n1ncn(-c2ccc(N3CCN(c4ccc(OCC5CO[C@@](Cn6cncn6)(c6ccc(F)cc6F)C5)cc4)CC3)cc2)c1=O (stereo not given in full)	nt	nt	nt	nt	-5%	nt
O=c1n(Cc2ccc(F)cc2Cl)c2ccccc2c2nc(-c3ccccc3)nn12	12%	i	nt	4%	nt	0%
Cc1[nH]c2ccccc2c1C(=O)CN1C(=O)NC(C)(c2ccc(Cl)cc2Cl)C1=O (stereo not given)	13µM*	i	0%	17%	17%	?
CCOC(=O)Nc1sc2c(c1C(=O)OCC)CCC2	-4%	i	1%	0%	8%	3%
COc1cc(NC(=O)c2cc(C)nc3c2c(C)nn3-c2ccccc2Cl)cc(OC)c1	13µM*	-6%	nt	-5%	-7%	-3%
CCN(C(=O)c1cc2c(s1)-c1c(C)cccc1OC2)c1ccccc1F	?	i	nt	14%	nt	11%
O=C1CC(c2ccc(Cl)cc2)Oc2ccc(Cl)cc21 (stereo not given)	?	i	nt	?	9%	-10%
Cc1ccc2c(CC(=O)N3CCN(c4cccc(Cl)c4)CC3)coc2c1C	?	-2%	nt	-22%	nt	10%
N#Cc1c(SCC(=O)O)nc(N2CCCCC2)c2c1CCCC2	-4%	-9%	7%	-5%	4%	-5%
C[C@@H]1Cc2c(O)c(O)cc(O)c2C(=O)O1	5%	-19%	-1%	nt	-3%	3%
CCN1CCN(Cc2ccc(NC(=O)c3cc(NC(=O)c4cc(C)on4)cc(OC)c3)cc2C(F)(F)F)CC1	?	-2%	2%	0%	15%	?
CCC(=O)c1ccc(OCc2ccc(C(=O)c3ccccc3)cc2)cc1	10µM*	-6%	2%	-1%	0%	18%
NC(=O)C(C(=O)/C=C/c1ccc(Cl)cc1)=C1SCCS1	4µM*	-1%	-5%	4%	-8%	-28%
